From PubChem BioAssay (Tox21)
Inconclusive results are not listed. The source made the active and inactive calls. Unless noted, the call rests on the fitted dose curve; in most records, active means well fitted curve in the direction sought with a large enough effect in the repeat runs; inconclusive means weak or mixed curves; inactive means no such curve, though single readings can be large; an effect the other way counts as inactive or inconclusive.

What was measured:
[1] = qHTS assay to identify small molecule agonists of the vitamin D receptor (VDR) signaling pathway - cell viability counter screen (AID 743224); further: nearly all actives have a fitted effect of over 50% in size; further: potency means the concentration at half of the fitted maximal effect
Outline: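 Cells: VDR-bla, 2,000/well, settled 4 h. Treatment: compounds in DMSO, 16 h, 37C/5% CO2. Readout: CellTiter-Glo luminescence after 30 min RT.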

[2] = qHTS assay to identify small molecule antagonists of the vitamin D receptor (VDR) signaling pathway - cell viability counter screen (AID 743225); further: nearly all actives have a fitted effect of over 50% in size; further: potency means the concentration at half of the fitted maximal effect
Outline: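 Luminescent cell viability (CellTiter-Glo) in VDR-bla HEK 293T cells after 16 h compound exposure at 37C in the presence of 3 nM final 1-alpha,25-dihydroxy vitamin D3.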

[3] = qHTS assay to identify small molecule agonists of the endoplasmic reticulum stress response signaling pathway (AID 1159516; active means well fitted activation curve with a large enough effect in the signal ratio in the repeat runs, not every such curve was filed as active; the % refers to the signal ratio; further: potency means the concentration at half of the fitted maximal effect)
Outline: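 Cells are seeded at 1,500 per well and incubated overnight. Compounds in DMSO are added for 5 hr at 37 C, then beta-lactamase FRET substrate for 2 hr at room temperature, and fluorescence at 460 and 530 nm is measured.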

[4] = qHTS assay to identify small molecule agonists of the endoplasmic reticulum stress response signaling pathway - cell viability counter screen (AID 1159517; calls by dose curve; further: nearly all actives have a fitted effect of over 50% in size; further: potency means the concentration at half of the fitted maximal effect)
Outline: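 Cytotoxicity of test compounds toward ESRE-bla HeLa cells was assessed after 5 hr exposure. The luminescent CellTiter-Glo signal was measured 30 min after reagent addition.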

[5] = target: Nuclear receptor ROR-gamma (Homo sapiens) (UniProt P51449); assay: qHTS assay to identify small molecule antagonists of the retinoid-related orphan receptor gamma (ROR-gamma) signaling pathway (AID 1159521; further: nearly all actives have a fitted effect of over 50% in size; further: potency means the concentration at half of the fitted maximal effect)
Outline: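 CHO cells expressing RORγ under a TET-on promoter, luciferase under RORE control. Dox 1 uM final, 16 h; compounds added 2 h prior. Luminescence decrease measured.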

[6] = qHTS assay to identify small molecule agonists of the AP-1 signaling pathway - cell viability counter screen (AID 1159525; calls by dose curve; further: nearly all actives have a fitted effect of over 55% in size; further: potency means the concentration at half of the fitted maximal effect)
Outline: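 Each titration point was normalised to DMSO and tetra n-octyl ammonium bromide controls. The read was Cell Titer Glo luminescence after 30 min at RT, following 5 h compound exposure of ME-180 AP-1-bla cells at 37 °C.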

[7] = qHTS assay to identify small molecule agonists of the AP-1 signaling pathway (AID 1159526; calls by dose curve; further: potency means the concentration at half of the fitted maximal effect)
[8] = qHTS assay to identify small molecule agonists of the RXR signaling pathway - cell viability counter screen (AID 1159529); further: nearly all actives have a fitted effect of over 50% in size; further: potency means the concentration at half of the fitted maximal effect
Outline: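 Same-well viability check after the LiveBLAzer FRET read: CellTiter-Glo added, luminescence measured after 30 min at room temperature. Reporter HEK 293T cells had been treated with compounds for 16 hr following a 5 hr preincubation.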

[9] = qHTS assay to identify small molecule antagonists of the retinoid acid receptor (RAR) signaling pathway - cell viability counter screen (AID 1159551); further: nearly all actives have a fitted effect of over 35% in size
Outline: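 Cells (C3RL4) are plated, incubated overnight, dosed with compound in DMSO, then given retinol at 1 uM final. After 6 h at 37 C, CellTiter-Glo is added and luminescence read following 30 min at room temperature.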

[10] = qHTS assay to identify small molecule antagonists of the retinoic acid receptor (RAR) signaling pathway (AID 1159552; further: nearly all actives have a fitted effect of over 50% in size; further: potency means the concentration at half of the fitted maximal effect)
Outline: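 Readout: luciferase luminescence, 30 min post-reagent at RT. Setup: C3RL4 RARE reporter cells, compounds plus retinol 1 uM final, 6 hr incubation at 37 C and 5% CO2.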

[11] = qHTS assay to identify small molecule agonists of the retinoic acid receptor (RAR) signaling pathway (AID 1159553); further: potency means the concentration at half of the fitted maximal effect
Outline: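 Seed C3RL4 reporter cells at 1,000 per well and incubate overnight at 37 C. Add compounds in DMSO, incubate 6 hr. Add luciferase reagent, wait 30 min at room temperature, read luminescence.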

[12] = qHTS assay to identify small molecule antagonists of the estrogen related receptor (ERR) signaling pathway - cell viability counter screen (AID 1224818); further: series mostly up to about 46 µM
Outline: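 ERR cells, 2,000/well; 6 h settle at 37 C/5% CO2; compound pin transfer (DMSO); 17.5 h at 37 C; CellTiter-Fluor, 30 min, fluorescence read.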

[13] = qHTS assay to identify small molecule antagonists of the estrogen related receptor signaling pathway with the pleiotropic PPARgamma coactivator (PGC) cell viability counter screen (AID 1224822;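 further: series mostly up to about 46 µM; viability read after 17.5 h compound exposure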)
Outline: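 Multiplexed viability counter screen run in PGC/ERR cells treated with compounds for 17.5 h at 37 C; live-cell protease signal measured by CellTiter-Fluor fluorescence.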

[14] = qHTS assay to identify small molecule antagonists of the estrogen related receptor (ERR) signaling pathway from Tox21 library - cell viability counter screen (AID 1224834); further: nearly all actives have a fitted effect of over 30% in size; further: potency means the concentration at half of the fitted maximal effect
Outline: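 ERR cells, 2,000/well; 6 h settle at 37 C/5% CO2; pin-tool compound transfer in DMSO; 17.5 h at 37 C; CellTiter-Fluor, 30 min; fluorescence intensity.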

[15] = qHTS assay to identify small molecule antagonists of the retinoid-related orphan receptor gamma (ROR-gamma) signaling pathway - cell viability counter screen (AID 1159520); further: nearly all actives have a fitted effect of over 50% in size; further: potency means the concentration at half of the fitted maximal effect
Outline: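 Tet-on ROR gamma CHO cells (1,000/well) were plated 4 hr, given compounds in DMSO for 2 hr at 37 C, then induced with 1 uM final doxycycline for 16 hr. Viability was read as ATP by CellTiter-Glo luminescence after 30 min.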

[16] = target: Retinoic acid receptor RXR-alpha (Homo sapiens) (UniProt P19793); assay: qHTS assay to identify small molecule agonists of the RXR signaling pathway (AID 1159527; calls by dose curve; further: nearly all actives have a fitted effect of over 35% in size)
Retinoic acid receptor RXR-alpha (Homo sapiens), sequence (P19793 whole entry, looked up): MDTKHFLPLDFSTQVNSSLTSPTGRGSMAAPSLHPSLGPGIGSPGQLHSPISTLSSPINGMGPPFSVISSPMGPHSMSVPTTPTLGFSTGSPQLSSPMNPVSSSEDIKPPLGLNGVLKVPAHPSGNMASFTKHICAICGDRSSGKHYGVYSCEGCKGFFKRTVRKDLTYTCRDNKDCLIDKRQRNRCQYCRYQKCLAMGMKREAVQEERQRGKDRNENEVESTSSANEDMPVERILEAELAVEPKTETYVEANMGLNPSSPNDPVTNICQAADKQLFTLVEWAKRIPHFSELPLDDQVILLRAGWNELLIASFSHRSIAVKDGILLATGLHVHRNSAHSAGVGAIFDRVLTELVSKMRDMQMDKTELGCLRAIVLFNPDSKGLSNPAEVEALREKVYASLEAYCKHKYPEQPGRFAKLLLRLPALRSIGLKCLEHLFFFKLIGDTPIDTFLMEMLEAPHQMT
Outline: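 Beta-lactamase reporter assay, agonist format. Engineered HEK 293T line, charcoal-stripped FBS at 2%, overnight (16 hr) exposure, fluorescence at 460 and 530 nm after 405 nm excitation.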

[17] = qHTS assay to identify small molecule antagonists of the estrogen related receptor (ERR) signaling pathway (AID 1224819)
Outline: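 qHTS in ERR cells, 2,000/well, 1536 format. Cpd (DMSO) added after 6 h settle, 18 h 37 C. One-Glo luminescence, 30 min RT.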

[18] = qHTS assay to identify small molecule agonists of the estrogen related receptor (ERR) signaling pathway (AID 1224820)
Outline: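 Following a 6 h settling period, 2,000 ERR cells per well receive DMSO-dissolved compounds by pin tool and incubate 18 h at 37 C; agonist activity is scored from One-Glo luminescence read 30 min post-addition.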

[19] = qHTS assay to identify small molecule agonists of the estrogen related receptor signaling pathway with the pleiotropic PPARgamma coactivator (PGC) (AID 1224823)
Outline: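 In this quantitative high-throughput screen, an 18 h, 37 C treatment of PGC/ERR cells with compounds in DMSO preceded a One-Glo luminescence read taken after 30 min at room temperature.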

Measured: Potency

CCCCNc1c(C(=O)OCC)c(C)nc2c1cnn2CC
not listed: [14] | [15] | [16] | [17] | [18] | [19]
inactive: all other assays above

CCCCN(CCCC)CCC(O)c1cc2c(Cl)cc(Cl)cc2c2cc(C(F)(F)F)ccc12 (configuration not stated)
active: [5] 29.8 µM | [8] 23.9 µM
inactive: [1] | [3] | [4] | [6] | [9]

Cc1nc(Nc2ncc(C(=O)Nc3c(C)cccc3Cl)s2)cc(N2CCN(CCO)CC2)n1
active: [10] 16.8 µM | [14] 13.3 µM
inactive: [2] | [3] | [4] | [6] | [8] | [9] | [11]

CC(C)N=C(N)/N=C(\N)Nc1ccc(Cl)cc1
inactive: [2] | [3] | [4] | [15] | [6] | [7] | [8] | [9] | [11]

CCCCCCCC/C=C\CCCCCCCC(=O)NCc1ccc(O)c(OC)c1
active: [1] 33.5 µM | [2] 21.3 µM
not listed: [7] | [11]
inactive: all other assays above

O=C1NC2CCCCN2C12CCN(CCCN1c3ccccc3CCc3ccc(Cl)cc31)CC2 (configuration not stated)
active: [2] 23.9 µM | [5] 23.7 µM | [8] 21.3 µM | [10] 29.8 µM | [14] 29.8 µM
inactive: [1] | [3] | [4]

CCC(=O)OCCc1ccccc1
inactive: [2] | [3] | [4] | [15] | [6] | [8] | [9] | [14]

CN(C)c1ccc(N=Nc2ccccc2C(=O)O)cc1
active: [5] 12.2 µM | [11] 1.09 µM | [14] 48.6 µM
inactive: [1] | [2] | [3] | [4] | [9] | [10]

CCCN(CCc1cccs1)[C@H]1CCc2c(O)cccc2C1
inactive: [1] | [2] | [3] | [4] | [15] | [5] | [6] | [16] | [9]

NC(=O)C(=O)N/N=C/c1ccc([N+](=O)[O-])o1
inactive: [1] | [2] | [3] | [4] | [5] | [8] | [9] | [14]

[O]=[Zr]
not listed: [5] | [10] | [12] | [13] | [16] | [17] | [18] | [19]
inactive: all other assays above

O=C(O)CCCCCCC(=O)O
not listed: [10] | [11] | [12] | [13] | [14] | [17] | [18] | [19]
inactive: all other assays above

CC1(C)C(=O)N(Br)C(=O)N1Br
not listed: [12] | [13] | [16] | [17] | [18] | [19]
inactive: all other assays above

CN(C)CCCN1c2ccccc2Sc2ccc(C(F)(F)F)cc21
active: [7] 16.9 µM | [10] 29.8 µM
inactive: [3] | [4] | [15] | [6] | [9]

CCN(CC)CCNc1ccc(CO)c2sc3ccccc3c(=O)c12
inactive: [3] | [4] | [6] | [7] | [9] | [11]
active: [8] 6.01 µM | [14] 13.3 µM

CCOC(=O)C1=C(C)NC(C)=C(C(=O)OCC)C1c1ccccc1/C=C/C(=O)OC(C)(C)C
inactive: [1] | [16]
active: [3] 19 µM | [15] 29.8 µM | [6] 26.8 µM | [10] 29.8 µM | [14] 29.8 µM

SCCCCCCCCS
active: [4] 34.7 µM
not listed: [3] | [12] | [13] | [16] | [17] | [18] | [19]
inactive: all other assays above

O=C1OC(=O)c2cccc3cccc1c23
not listed: [4] | [7] | [9] | [12] | [13] | [17] | [18] | [19]
inactive: all other assays above

CCC(C)(C)c1cc(O)c(C(C)(C)CC)cc1O
inactive: [2] | [4] | [6] | [7] | [16] | [9]
active: [15] 24.3 µM | [5] 24.3 µM

Cn1cnc2ncnc(N)c21
not listed: [4] | [12] | [13] | [14] | [17] | [18] | [19]
inactive: all other assays above
